In PubChem BioAssay (EPA / NIEHS):
“And” between values parts separate entries of the source, which are not always exact repeats. Equal entries are not always repeated. The source made the active and inactive calls. The calls were made as follows: active = hit-call score of the fitted dose curve at least 0.9, where 1 is the maximum; inactive = score below 0.9.

How the values were obtained:
[1] = BSK_BT_PBMCCytotoxicity: PBMC Cytotoxicity Assessment in the BioMAP Diversity Plus: BT Assay (AID 2284225); settings: primary human B cells with PBMC;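 also: PBMC viability measured by Alamar Blue dye reduction fluorescence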
In short: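 PBMC (75,000/well) pretreated with compound 1 h, then activated with SEB and TSST-1 (20 ng/mL each final), incubated 90 h; Alamar Blue added 6 h, fluorescence read at 546/580 nm. Fitted relative to DMSO.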

[2] = read-out: Secreted IgG (sIgG), gene 3500; experiment: BSK_BT_sIgG: BioMAP Diversity Plus: BT Assay for Secreted IgG (sIgG) Biomarker Activity (AID 2284226); settings: primary human B cells with PBMC
In short: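 Read-out: ELISA for secreted IgG after 24 h of chemical exposure in a B cell plus PBMC co-culture. Values reflect upward-direction fitting against DMSO negative controls.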

[3] = BSK_BT_Bcell_Proliferation: Viability Assessment in the BioMAP Diversity Plus: BT Assay for B cell Proliferation (AID 2284227); settings: primary human B cells with PBMC
In short: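 Using a human primary B cell–PBMC co-culture, the assay measures total protein by sulforhodamine B absorbance as a gauge of proliferation after 72 h. Analysis followed the positive fitting direction with DMSO as baseline.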

[4] = read-out: Interleukin 6 (IL6), IL6 (gene 3569); experiment: BSK_BT_xIL6: BioMAP Diversity Plus: BT Assay for Interleukin 6 (IL6) Biomarker Activity (AID 2284228); settings: primary human B cells with PBMC
In short: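 Human B cell/PBMC co-culture; secreted IL-6 quantified by Luminex xMAP 24 h after chemical dosing, fitted relative to DMSO. Parallel PBMC viability by Alamar Blue after 1 h pretreatment, 20 ng/mL SEB and TSST-1, 90 h incubation.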

[5] = read-out: Interleukin 17A (IL17A), IL17A (gene 3605); experiment: BSK_BT_xIL17A: BioMAP Diversity Plus: BT Assay for Interleukin 17A (IL17A) Biomarker Activity (AID 2284229); settings: primary human B cells with PBMC
In short: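 Co-culture of human B cells and PBMC, dosed for 24 h in 96-well format. Secreted IL-17A measured with Luminex xMAP; gain-direction fitting against DMSO as baseline.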

[6] = read-out: Tumor necrosis factor (Homo sapiens) (UniProt P01375); experiment: BSK_BT_xTNFa: BioMAP Diversity Plus: BT Assay for Tumor necrosis factor alpha (TNF-alpha) Biomarker Activity (AID 2284230); settings: primary human B cells with PBMC
In short: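 Endpoint derived in the positive direction versus DMSO vehicle. Cells: B cells together with PBMC, exposed 24 h before TNF-alpha in the medium was read on the Luminex xMAP platform.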

[7] = read-out: Vascular cell adhesion molecule 1 (VCAM1), VCAM1 (gene 7412); experiment: BSK_MyoF_VCAM1: BioMAP Diversity Plus: MyoF Assay for Vascular cell adhesion molecule 1 (VCAM1) Biomarker Activity (AID 2284231); settings: primary human lung fibroblasts
In short: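 Primary human lung fibroblasts (BioMAP MyoF system) dosed with chemical, VCAM-1 measured by ELISA 24 hours later. Fitted in the positive direction against DMSO; parallel SRB staining assessed cytotoxicity.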

[8] = read-out: Collagen I, COL1A1 (gene 1277); experiment: BSK_MyoF_CollagenI: BioMAP Diversity Plus: MyoF Assay for Collagen I Biomarker Activity (AID 2284238); settings: primary human lung fibroblasts
In short: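 Primary human lung fibroblasts (MyoF system) treated 24 h; Collagen I quantified by ELISA and fitted in positive direction against DMSO. Parallel SRB total-protein staining assessed overt cytotoxicity.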

Measured: AC50

Sequence of Tumor necrosis factor (Homo sapiens) (P01375 whole entry, looked up): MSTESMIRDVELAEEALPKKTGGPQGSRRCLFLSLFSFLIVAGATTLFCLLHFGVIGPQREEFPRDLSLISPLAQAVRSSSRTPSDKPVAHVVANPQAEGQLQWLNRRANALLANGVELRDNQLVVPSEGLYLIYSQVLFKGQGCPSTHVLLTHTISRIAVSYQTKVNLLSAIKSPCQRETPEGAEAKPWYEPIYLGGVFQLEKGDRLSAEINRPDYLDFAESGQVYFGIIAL

Nc1cccc(N)n1
inactive: all assays above

C=CC(=O)NC(C)(C)C
inactive: all assays above

CC(Cl)COP(=O)(OCC(C)Cl)OCC(C)Cl (stereo not given)
inactive: all assays above

CCCCCC1=CCCC1=O
active: [2] 20 µM
inactive: all other assays above

CC1(C)CC(O)CC(C)(C)N1[O]
inactive: all assays above

C=CC(=O)OCC(C)OCC(C)OCC(C)OC(=O)C=C (stereo not given)
active: [1] 13.1 µM | [2] 3.06 µM | [3] 11.5 µM | [4] 5.07 µM | [5] 7.92 µM | [6] 10.3 µM | [7] 30.1 µM | [8] 30.4 µM

CC(C)c1cccc(C(C)C)c1N
inactive: all assays above

C=CC(=O)OCCCCCCCC(C)C
active: [2] 20 µM
inactive: all other assays above

CC1=CC=C(C(C)C)CC1
active: [2] 20 µM
inactive: all other assays above

CC=C(C)C=CC=C(C)C
active: [1] 19.9 µM | [2] 12.3 µM | [3] 26.9 µM | [4] 14.1 µM | [6] 27.7 µM
inactive: [5] | [7] | [8]

CC/C=C\CCOC(=O)c1ccccc1O
active: [2] 7.02 µM | [7] 34.2 µM | [8] 31.1 µM
inactive: all other assays above

C=C(C)C(=O)OCCCCCCCCCCCC
inactive: all assays above

C[N+](C)(C)CCCNS(=O)(=O)C(F)(F)C(F)(F)C(F)(F)C(F)(F)C(F)(F)C(F)(F)C(F)(F)C(F)(F)F
active: [2] 52.4 µM and 52.6 µM | [5] 30 µM | [6] 30 µM and 20.4 µM | [7] 44.5 µM and 57 µM | [8] 48.6 µM and 48.1 µM
inactive: [1] | [3] | [4]

C=CCCCCCCCCC=O
inactive: all assays above

O=C(Cl)c1c(Cl)c(Cl)c(C(=O)Cl)c(Cl)c1Cl
inactive: all assays above

Fc1ccc(Br)cc1
inactive: all assays above

O=C1CCCCCCCCCCCN1
inactive: all assays above

C=CC(=O)OCCCCCCOC(=O)C=C
active: [1] 14.3 µM | [2] 5.85 µM | [3] 13.2 µM | [4] 7.22 µM | [5] 6.04 µM | [6] 13.1 µM | [7] 20 µM | [8] 34.4 µM

CCCCCCOC(=O)CCCCC(=O)OCCCCCC
inactive: all assays above

CC(C)CCCCCOC(=O)CS
inactive: all assays above

c1ccc2sc(SSN3CCOCC3)nc2c1
active: [1] 13.2 µM | [2] 8.43 µM | [4] 13.3 µM | [5] 20 µM | [6] 24.3 µM | [7] 30.4 µM | [8] 15.5 µM

Clc1cc(Cl)c(Cl)c(Cl)c1Cl
active: [7] 20 µM
inactive: all other assays above

CCCCCCCO
inactive: all assays above

CCCCCCC=O
inactive: all assays above

CCOC(=O)/C=C\C(=O)OCC
inactive: all assays above

Cc1c(O)cccc1O
inactive: all assays above

COC(OC)(C(=O)c1ccccc1)c1ccccc1
inactive: all assays above
